Reference: PubChem BioAssay (NCI)
The panel holds about 79,000 compounds, 15% with a hit somewhere; the sample as a whole holds those more often. Cut-off read from the data, not from the text of the source: active = growth inhibition above about 70%; inactive = the rest.

How the values were obtained:
[1] = NCI Yeast Anticancer Drug Screen. Data for the rad50 strain (AID 155);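 note: 0% = growth of vehicle-only cultures of the same strain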; conditions: S. cerevisiae rad50 strain growth inhibition; at 50.0 µM; hits give high values
Summary of the method: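 Yeast carrying a defined DNA repair defect were exposed to test compounds, and growth was compared with vehicle-treated controls to give percent inhibition.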

[2] = NCI Yeast Anticancer Drug Screen. Data for the mec2-1 strain (AID 157); conditions: S. cerevisiae mec2-1 strain, at 50.0 µM, hits give high values
Summary of the method: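 Strain: mec2-1 (DNA repair/cell cycle alteration). Compound exposure, then growth measured; inhibition expressed relative to vehicle.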

[3] = NCI Yeast Anticancer Drug Screen. Data for the sgs1 mgt1 strain (AID 161);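 note: 0% = growth of cultures given vehicle only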; conditions: S. cerevisiae sgs1 mgt1 strain, at 50.0 µM, hits give high values
Summary of the method: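 Inhibition of yeast growth, normalised to vehicle-treated controls, is reported for a strain bearing genetic alterations in DNA damage repair.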

[4] = NCI Yeast Anticancer Drug Screen. Data for the cln2 rad14 strain (AID 165);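 note: 0% = growth equal to vehicle treated cultures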; conditions: S. cerevisiae cln2 rad14 strain, at 50.0 µM, hits give high values
Summary of the method: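 Compounds are applied to the cln2 rad14 yeast strain, and growth is then compared with that of vehicle-treated cultures to give inhibition.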

[5] = NCI Yeast Anticancer Drug Screen. Data for the bub3 strain (AID 167); conditions: S. cerevisiae bub3 mutant strain, at 50.0 µM, hits give high values
Summary of the method: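 Compounds were applied to a genetically altered yeast strain carrying a cell-cycle control defect. Growth inhibition was scored against vehicle-treated controls.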

[6] = NCI Yeast Anticancer Drug Screen. Data for the mlh1 rad18 strain (AID 175); conditions: S. cerevisiae mlh1 rad18 strain growth inhibition; at 50.0 µM; hits give high values
Summary of the method: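 Read-out is yeast growth inhibition, calculated against vehicle-only controls. The compound was applied to a strain engineered with DNA damage repair alterations.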

Measured: growth inhibition

CCNC(=O)COc1ccc(Cl)cc1C(C)C
inactive: [1] -2.65% | [2] 7.75% | [3] 15.4% | [4] 18.8% | [5] -0.8% | [6] 0.7%

COc1c(Br)cc(Br)cc1Br
inactive: [1] -1.45% | [2] -5.7% | [3] 14.2% | [4] -47.1% | [5] -10.8% | [6] 6.05%

CS(C)(=O)=Nc1ccc(F)cc1
inactive: [1] 8.9% | [2] -7.6% | [3] -2.3% | [4] -21.7% | [5] -13.1% | [6] 3.25%

Cn1c(=O)n(C2OC(CO)C(O)C2O)c2ncnc(N)c21 (stereo unspecified)
inactive: [1] 8.9% | [2] 0.55% | [3] -5.8% | [4] -43.1% | [5] -2.9% | [6] 4.65%

N#C/C(=N/Nc1nc[nH]c1C(N)=O)C(=O)Nc1ccccc1
inactive: [1] 8.6% | [2] 20.9% | [3] 16.6% | [4] -0.1% | [5] -0.6% | [6] 26.1%

CCOC(=O)c1[nH]n(-c2ccccc2)c(=O)c1/C=N/C(=S)NCCc1ccc(OC)c(OC)c1
inactive: [1] 2.05% | [2] -0.6% | [3] 5.4% | [4] -10.8% | [5] -21% | [6] 13.2%

Cc1nn(C(=O)CC(=O)Nc2ccccc2Cl)c(C)c1N=Nc1ccccc1Cl
inactive: [1] -11.3% | [2] 1.8% | [3] -29.1% | [4] 35.1% | [5] -8.55% | [6] -23.1%

CC(=O)N(C)c1cccc2cccc(S(=O)(=O)O)c12
inactive: [1] -18.2% | [2] -19.1% | [3] -17.1% | [4] -59.2% | [5] -2.05% | [6] -15.3%

C[N+](C)(C)c1cc2c(nn1)Nc1ccccc1S2
inactive: [1] 17.4% | [2] 3.8% | [3] -2.75% | [4] 14.7% | [5] -17.8% | [6] 8.35%

O=C1C=CC(c2ccccc2)(c2ccccc2)O1
inactive: [1] -32.7% | [2] -10.8% | [3] -15.3% | [4] -22.4% | [5] -8.35% | [6] -7.1%

CS(=O)(=O)OCC1COCC1COS(C)(=O)=O (stereo unspecified)
inactive: [1] 26.8% | [2] -6.3% | [3] 8.75% | [4] -11.8% | [5] -14.1% | [6] 16.6%

CC(C)(C)C(=O)C(C(c1ccccc1)N1CCOCC1)N1CCOCC1 (stereo unspecified)
inactive: [1] 21.7% | [2] -5.8% | [3] -33.6% | [4] -17% | [5] 5.7% | [6] -10.6%

CCc1cc2c(cc1COC(C)=O)C(C)(C)CCC2(C)C
inactive: [1] -10.8% | [2] -19.4% | [3] 5.5% | [4] -13.8% | [5] 4.3% | [6] -31.9%

O=C(c1ccccc1)C1CCC(C(=O)c2ccccc2)C1=O (stereo unspecified)
inactive: [1] 15.8% | [2] 14.3% | [3] -8% | [4] 17.9% | [5] 7.3% | [6] -17.2%

Cn1c(=O)ccc2c(=O)c3c(ccc4ccccc43)oc21
inactive: [1] -10.1% | [2] -12.3% | [3] -28.1% | [4] -10.1% | [5] -7.05% | [6] -23.9%

NC(=O)NC(=O)CC1NC(=O)NC1=O (stereo unspecified)
inactive: [1] 9.25% | [2] 12% | [3] 18.1% | [4] 12.1% | [5] -4.1% | [6] -16.4%

CCOC(=O)C(=CNc1ccc2c(c1)OCO2)C(=O)OCC
inactive: [1] 4.95% | [2] -11.2% | [3] 28.2% | [4] 4.65% | [5] 49.4% | [6] 14.8%

Cn1c2nc(=O)n(-c3ccccc3)c(=O)c-2nc2c1CCCC2
inactive: [1] -4.95% | [2] -10.7% | [3] 1.55% | [4] -6.45% | [5] 3.9% | [6] -60.7%

CCOC(=O)Cc1nc2ccc3c(c2[nH]c1=O)C(=O)c1ccccc1C3=O
inactive: [1] 34.7% | [2] 30.1% | [3] 17.1% | [4] 29.4% | [5] 33.2% | [6] 67.8%

CCOC(=O)/C(O)=C/c1cc(=O)n(C)c2ccccc12
inactive: [1] -6.6% | [2] 10.7% | [3] -5.8% | [4] -21.8% | [5] -9.9% | [6] -17.4%

CC(C)=C(CO)CCC(C)C
inactive: [1] -9.3% | [2] -22.9% | [3] -10.4% | [4] 16.9% | [5] 6.65% | [6] -0.05%

CNc1n[nH]c(-c2ccccc2)n1
inactive: [1] 4.85% | [2] -17.5% | [3] 11.8% | [4] 11.9% | [5] 1.15% | [6] 1.8%

COC(=O)c1ccccc1C(=O)c1ccccc1
inactive: [1] -2.5% | [2] 9.2% | [3] 3.8% | [4] -4.75% | [5] -5.95% | [6] 8.4%

CC(C)(O)C(O)(c1ccccc1)c1ccccc1
inactive: [1] 2.65% | [2] 2.75% | [3] 16.7% | [4] 6.5% | [5] 5.95% | [6] 12.8%

O=C1CC(C(F)(F)F)(C(F)(F)F)O1
inactive: [1] 11.3% | [2] 19.4% | [3] -8.75% | [4] -58.2% | [5] 13.6% | [6] -19%

CC(=O)NCC(N)=S
inactive: [1] 5.85% | [2] -24.1% | [3] 0.65% | [4] -1.55% | [5] 5.3% | [6] 4%

CC1(CCl)Nc2ccccc2C(=O)N1c1ccc(Cl)cc1 (stereo unspecified)
inactive: [1] -2.45% | [2] -13.9% | [3] 8.95% | [4] -2.05% | [5] 20.9% | [6] -0.5%

BrCCCOc1ccccc1
inactive: [1] -23.7% | [2] -32.8% | [3] -5.65% | [4] -2.9% | [5] -2.4% | [6] 0.7%

CCNC(=S)OC1CCC2(C)C(=CCC3C2CCC2(C)C(C(C)CCC(CC)C(C)C)CCC32)C1 (stereo unspecified)
inactive: [1] -1.7% | [2] 6.6% | [3] -11.6% | [4] -24.4% | [5] -1.55% | [6] -23.8%

CC(C)=CCCC(=O)C(c1nc2nnc(N)n2[nH]c1=O)c1nc2nnc(N)n2[nH]c1=O
inactive: [1] 13.3% | [2] 13.6% | [3] -1.95% | [4] 17.8% | [5] 1.6% | [6] -7.55%

O=C1Cc2ccccc2C(O)=C1c1cnccn1
inactive: [1] 6.3% | [2] 11.2% | [3] 19.6% | [4] -1.6% | [5] 0.25% | [6] 5.95%

O=S(=O)(c1ccccc1)n1c2c(c3ccccc31)Cc1ccccc1-2
inactive: [1] -3.75% | [2] 0.75% | [3] -16.9% | [4] -8.4% | [5] -2.1% | [6] -6.55%

O=S(=O)(NO)c1ccc(Cl)cc1
inactive: [1] 12.5% | [2] 7.8% | [3] 8.35% | [4] 23.8% | [5] 6.7% | [6] 3.2%

Oc1ccc(Cl)cc1CC(=S)N1CCOCC1
inactive: [1] 11.1% | [2] 1.3% | [3] 0.45% | [4] -10.4% | [5] 3.4% | [6] -3.9%

Cn1c(=O)c2c(nc(OC3CCCCC3)n2C)n(C)c1=O
inactive: [1] 14.1% | [2] -1.3% | [3] 29.4% | [4] 26.1% | [5] 57.5% | [6] -2.95%

C#CCNC(=O)NCCCl
inactive: [1] 18.9% | [2] -3.45% | [3] -0.3% | [4] -34.1% | [5] 27.9% | [6] 2.65%

CN(C)CC1CCC(CN(C)C)C(=O)C1=O (stereo unspecified)
inactive: [1] -36% | [2] -39.4% | [3] -64.5% | [4] -14.7% | [5] -31.3% | [6] -31.3%

COc1cc(C2c3cc4c(c(OC(=O)c5ccncc5)c3CC3COC(=O)C32)OCO4)cc(OC)c1OC (stereo unspecified)
inactive: [1] 1.15% | [2] -11.6% | [3] 35.8% | [4] 15.8% | [5] 5.8% | [6] -0.05%

C/C(=N\N(C)C)c1sc(-n2nc(-c3ccccc3)cc2-c2ccccc2)nc1C
inactive: [1] 10.7% | [2] -10.2% | [3] 17.6% | [4] -8% | [5] 11% | [6] 8.75%

CN(/N=C/C=N/N(C)C1=NCCCCN1)C1=NCCCCN1
inactive: [1] -13.6% | [2] -11.3% | [3] -22.2% | [4] 0.7% | [5] 7.55% | [6] -11.8%

CNc1cc(S(=O)(=O)O)ccc1C
inactive: [1] 1.45% | [2] -4.45% | [3] -2.6% | [4] 3.9% | [5] 10.6% | [6] -5.05%
